Measurements published in the supplement of paper PMC12340641.
Structures can show the parent of a compound that is named as a salt.

Assays:
[1] = target: IKZF1 (dCK*-IKZF1 fusion in HEK293FT) (UniProt Q13422); assay: inhibition of IKZF1 HTRF signal (DMSO = 0%, pomalidomide 10 uM = 100%); higher = lower IKZF1 protein level; details: compound concentration: 5 uM, overnight (~20 h)
In short: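 After overnight treatment at 37 °C with 5 μM compound in single wells, HEK293FT cells (2000/well, 384-well) stably expressing an IKZF1 fusion were lysed for 30 min at room temperature. A commercial HTRF total-IKZF1 antibody kit was incubated with the lysate overnight, and the time-resolved FRET ratio at 665/620 nm was corrected for background. Data are given as percent inhibition of IKZF1 signal relative, on each plate, to vehicle and a reference degrader, set at 0% and 100% respectively.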

[2] = tested on: HEK293FT dCK*-only; assay: relative growth in counter assay (no AraC = 100%, AraC + DMSO = 0%); higher = more growth rescue independent of IKZF1; details: compound concentration: 5 uM; AraC concentration: 0.3 uM; overnight pretreatment + 4 days AraC
In short: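 Counter assay in HEK293FT cells expressing dCK* alone (300/well, 384-well). Cells received 5 μM compound 2 h after seeding, then after overnight at 37 °C a nucleoside suicide substrate at 0.3 μM plus medium for 4 days. On day 5, Hoechst 33342-stained nuclei were counted by imaging. Relative growth was normalised per plate to wells without suicide substrate (100%) and substrate plus vehicle (0%).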

[3] = tested on: HEK293FT dCK*-IKZF1; assay: relative growth recovery (pomalidomide 10 uM = 100%, DMSO = 0%); higher = more growth rescue (IKZF1 fusion degradation); details: compound concentration: 5 uM; AraC concentration: 0.3 uM; overnight pretreatment + 4 days AraC
In short: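 Means of duplicates from different days are given for growth recovery, normalised per plate against a reference degrader and vehicle. The reference degrader set the 100% level and vehicle the 0% level. HEK293FT cells stably expressing a deoxycytidine kinase–IKZF1 fusion (300/well, 384-well) received 5 μM compound 2 h after seeding and, after overnight at 37 °C, 0.3 μM of a nucleoside suicide substrate plus medium for 4 days. Nuclei stained with Hoechst 33342 were then counted by whole-well imaging on day 5.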

Chain of IKZF1 (dCK*-IKZF1 fusion in HEK293FT) (Q13422 whole entry, looked up, the tested form may be a part): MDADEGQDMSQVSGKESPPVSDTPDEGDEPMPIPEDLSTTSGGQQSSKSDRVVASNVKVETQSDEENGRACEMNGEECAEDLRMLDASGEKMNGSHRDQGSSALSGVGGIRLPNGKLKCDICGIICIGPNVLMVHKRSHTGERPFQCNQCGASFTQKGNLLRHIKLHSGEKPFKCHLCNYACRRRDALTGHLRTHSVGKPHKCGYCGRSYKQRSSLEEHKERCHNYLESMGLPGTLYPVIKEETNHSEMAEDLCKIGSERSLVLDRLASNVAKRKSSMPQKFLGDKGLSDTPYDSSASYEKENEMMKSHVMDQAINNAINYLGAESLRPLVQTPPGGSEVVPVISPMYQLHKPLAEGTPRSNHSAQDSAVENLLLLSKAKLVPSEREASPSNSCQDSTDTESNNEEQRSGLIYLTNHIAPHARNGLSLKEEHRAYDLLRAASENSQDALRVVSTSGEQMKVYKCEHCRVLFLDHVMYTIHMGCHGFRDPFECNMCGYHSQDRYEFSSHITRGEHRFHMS

SMILES	inhibition of IKZF1 HTRF signal [1] [%]	relative growth in counter assay [2] [%]	relative growth recovery [3] [%]
OCCN1CCN(CCCN2c3ccccc3Sc3ccc(C(F)(F)F)cc32)CC1 [Fluphenazine  HCl]	-52.5	15.7	5.51
COc1ccc(C2CC(c3c(O)cc(C)oc3=O)=NCCS2)c(OC)c1 (stereo not given)	-11	-32.5	-10.9
O=C(Nc1ccc(S(=O)(=O)C(F)(F)F)cc1)C1=CCN(c2ncccc2C(F)(F)F)CC1	-40.9	62.2	53.1
Cc1cc(Nc2ncc(Cl)c(Nc3ccccc3S(=O)(=O)C(C)C)n2)c(OC(C)C)cc1C1CCN(CCOCCOCCNC(=O)CNc2cccc3c2C(=O)N(C2CCC(=O)NC2=O)C3=O)CC1 (stereo not given)	66.9	9.17	62.7
O=C(NCC1CCCCN1)c1cc(OCC(F)(F)F)ccc1OCC(F)(F)F (stereo not given) [flecainide]	-38	-3.96	0.135
CN(C)c1ccc2nc3ccc(N(C)C)cc3[s+]c2c1	56.3	-29.4	-11.5
CC(=O)[C@]1(O)Cc2c(O)c3c(c(O)c2[C@@H](O[C@H]2C[C@H](N)[C@H](O)[C@H](C)O2)C1)C(=O)c1ccccc1C3=O [Idarubicin HCl]	11.7	-34.2	-13
c1ccc(C2(c3ccccc3)CC2=C2NCCN2)cc1 [cibenzoline]	-50	0.23	-0.4
CC[C@@]1(O)C(=O)OCc2c1cc1n(c2=O)Cc2cc3cc(O)ccc3nc2-1 [10-Hydroxycamptothecin]	38.4	-34	-13.2
CCCS(=O)c1ccc2nc(NC(=O)OC)[nH]c2c1 (stereo not given) [Albendazole Oxide (Ricobendazole)]	24.3	-7.11	-2.83
CC(NCCC(c1ccccc1)c1ccccc1)c1ccccc1 (stereo not given) [fendiline]	-38	-1.99	2.01
Cc1coc2c1C(=O)C(=O)c1c-2ccc2c(C)cccc12 [Tanshinone I]	-2.3	-6.51	-3.83
CC[N+](C)(CC)CCC[n+]1c(-c2ccccc2)c2cc(N)ccc2c2ccc(N)cc21 [propidium-iodide]	58.8	-10.7	-3.16
O=c1[nH]c2ccccc2n1C1CCN(CCOc2ccccc2)CC1 [oxiperomide]	23.7	-11.6	2.25
CCS(=O)(=O)N(C)[C@@H]1c2cc(C#N)ccc2OC(C)(C)[C@H]1O.CCS(=O)(=O)N(C)[C@H]1c2cc(C#N)ccc2OC(C)(C)[C@@H]1O (racemic) [chromanol-(+/-)]	-29.6	1.25	0.645
C[C@@H]1CC(=O)c2c(ccc3c2C(=O)c2cccc(O)c2C3=O)C1 [ochromycinone]	14.5	6.7	-2.08
S=C=Nc1ccc(N=C=S)cc1	20.8	3.25	-1.61
COc1cc(/C=C2\CCC/C(=C\c3ccc(O)c(OC)c3)C2=O)ccc1O [cyclovalone]	-30.9	-31.6	2.27
CN(C)CCCN1c2ccccc2Sc2ccc(Cl)cc21 [Chlorpromazine HCl]	-4.4	-6.37	-2.69
CN[C@H]1CC[C@@H](c2ccc(Cl)c(Cl)c2)c2ccccc21	-23.8	0.69	-1.94

SMILES	inhibition of IKZF1 HTRF signal [1] [%]	relative growth in counter assay [2] [%]	relative growth recovery [3] [%]
COC(=O)C1=C(C)NC(C)=C(C(=O)OC/C=C/c2ccccc2)C1c1cccc([N+](=O)[O-])c1 (stereo not given) [Pranidipine]	13.9	-3.72	-0.3
Cc1c(S(=O)(=O)O)oc2c1C(=O)C(=O)c1c-2ccc2c1CCCC2(C)C [sodium-tanshinone-ii-a-sulfonate]	20.9	4.38	-1.25
COc1ccc(NS(=O)(=O)c2ccc(N)cc2)nn1	-33.3	-4.98	-1.8
CO[C@H]1C[C@@H]2CC[C@@H](C)[C@@](O)(O2)C(=O)C(=O)N2CCCC[C@H]2C(=O)O[C@H]([C@H](C)C[C@@H]2CC[C@@H](O)[C@H](OC)C2)CC(=O)[C@H](C)/C=C(\C)[C@@H](O)[C@@H](OC)C(=O)[C@H](C)C[C@H](C)/C=C/C=C/C=C/1C [Rapamycin]	-24.4	-20.8	-7.58
Fc1ccc(CNc2ncnc3ccc(F)cc23)cc1 [spautin-1]	8.67	-2.11	5.96
CCCCC(CC)C/N=C(\N)N/C(N)=N/CCCCCC/N=C(\N)N/C(N)=N/CC(CC)CCCC (stereo not given) [Alexidine dihydrochloride]	63.4	-34.4	-13.3
C[C@H]1NCc2cc(-c3ccc4c(=O)c(C(=O)O)cn(C5CC5)c4c3OC(F)F)ccc21 [Garenoxacin (Mesylate hydrate)]	-29	-3.04	-1.59
Cc1cc(NC(=O)C(c2ccccc2)N2CCCc3ccccc32)no1 (stereo not given)	-21.4	-9.71	1.48
COc1c(C/C=C(\C)CCC(=O)O)c(O)c2c(O)occ2c1C [Mycophenolic Acid]	14.9	-30.9	-9.99
CCCCCCCCN=c1ccn(CCCCCCCCCCn2ccc(=NCCCCCCCC)cc2)cc1 [Octenidine Dihydrochloride]	64.7	-35.3	-14.7
CN(Cc1cnc2nc(N)nc(N)c2n1)c1ccc(C(=O)N[C@@H](CCC(=O)O)C(=O)O)cc1	-18.9	-31.2	-10.1
Clc1ccc(COC(Cn2ccnc2)c2ccc(Cl)cc2Cl)c(Cl)c1 (stereo not given)	-32.3	-7.63	-6.23
CC[C@]1(O)C[C@@H]2C[N@@](CCc3c([nH]c4ccccc34)[C@@](C(=O)OC)(c3cc4c(cc3OC)N(C)[C@H]3[C@@](O)(C(=O)OC)[C@H](OC(C)=O)[C@]5(CC)C=CCN6CC[C@]43[C@@H]65)C2)C1.O=S(=O)(O)O [Vinblastine (sulfate)]	-4.41	-34.3	-11.4
CN(C)c1ccc2c(c1)Sc1cc(N(C)C)ccc1N2.CS(=O)(=O)O [Leucomethylene blue (Mesylate)]	-24.1	-19.7	-10.3
CC(C)(N)c1nc(-c2ccc(OC(F)(F)F)cc2)c[nH]1	-29.8	5.76	-3.6
COc1ccccc1Oc1c(NS(=O)(=O)c2ccc(C)cn2)nc(-c2ccncc2)nc1OC [Avosentan]	-39.7	-4.67	-1.19
Clc1ccc(C(Cn2ccnc2)OCc2c(Cl)cccc2Cl)c(Cl)c1 (stereo not given) [Isoconazole nitrate (Travogen)]	-10.4	0.7	-3.42
CO[C@H]1/C=C/O[C@@]2(C)Oc3c(C)c(O)c4c(O)c(c(C=NN5CCN(C)CC5)c(O)c4c3C2=O)NC(=O)C(C)=CC=CC(C)[C@@H](O)[C@@H](C)[C@H](O)[C@H](C)[C@@H](OC(C)=O)[C@H]1C (stereo not given in full) [Rifampin (Rifampicin)]	-102	-0.8	-2.73
CC[C@H](CO)Nc1nc(NCc2ccc(-c3ccccn3)cc2)c2ncn(C(C)C)c2n1	8.26	-34.5	-12.2
COC(=O)Nc1nc2ccc(Sc3ccccc3)cc2[nH]1	-26.6	-32.4	-9.72

SMILES	inhibition of IKZF1 HTRF signal [1] [%]	relative growth in counter assay [2] [%]	relative growth recovery [3] [%]
Clc1ccc(COC(Cn2ccnc2)c2ccc(Cl)cc2Cl)c(Cl)c1 (stereo not given) [Miconazole]	20.3	1.72	3.22
Nc1ncnc2c1c(-c1cnc3[nH]ccc3c1)nn2C1CCCC1	-13.8	-33.6	-11.3
OCCCNc1cc(-c2ccnc(Nc3cccc(Cl)c3)n2)ccn1	14.5	-34.4	-12.8
CC(C)(C)CC(C)(C)c1ccc(O)c(Cc2ccc(Cl)cc2Cl)c1	115	-6.45	-7.76
CC(=O)Oc1ccccc1C(=O)Nc1ncc([N+](=O)[O-])s1 [Nitazoxanide]	18.8	-4.25	1.91
O=C1CC[C@H](N2Cc3cc(N4CCN(CC5CCN(c6ccc([C@@H]7c8ccc(O)cc8CC[C@@H]7c7ccccc7)cc6)CC5)CC4)ccc3C2=O)C(=O)N1	-15.2	2.17	9.37
CC(=O)Nc1cccc(Nc2ncnc(N3CCC(OCc4ccc(OC(F)(F)F)cc4)CC3)n2)c1C	4.12	-5.23	1.55
Clc1ccc(CSC(Cn2ccnc2)c2ccc(Cl)cc2Cl)cc1 (stereo not given)	-35.5	-4.03	-1.39
CCN(CC)CCCC(C)Nc1ccnc2cc(Cl)ccc12 (stereo not given)	-24.3	-29.9	-9.51
CCN(CC)CCCC(C)Nc1ccnc2cc(Cl)ccc12 (stereo not given) [Chloroquine Diphosphate]	-13.4	1.31	0.365
CC(=C\c1ccc(Cl)cc1)/C(C)=N/O	-25.6	-1.62	-3.61
COc1cc(NS(=O)(=O)c2ccc(N)cc2)ncn1	-31.4	-5.7	-0.825
CCc1c2c(nc3ccc(OC(=O)N4CCC(N5CCCCC5)CC4)cc13)-c1cc3c(c(=O)n1C2)COC(=O)[C@]3(O)CC [Irinotecan HCl]	-17.6	-35.4	-15.1
O=C(/C=C/c1ccc2ccccc2n1)c1ccncc1	-36.5	-35.1	-15
O=c1[nH]nc(Sc2ncc([N+](=O)[O-])s2)n1-c1ccc2c(c1)OCCO2	-27.9	-34.9	-12.8
COc1ccccc1NC(=O)OCC1CCN(C(=O)OC(C)(C)C)CC1	-21.9	-0.54	0.27
Nc1ncn([C@@H]2O[C@H](CO)C(O)C2O)c(=O)n1 (stereo not given in full) [Azacitidine]	-5.73	4.37	-3.45
COc1ccc(-c2ccc3c(N4CCOCC4)nc(N4C[C@@H](C)O[C@@H](C)C4)nc3n2)cc1CO	14.5	-14	-6.47
CNC[C@H](O)c1ccc(O)c(O)c1 [Epinephrine (L-(-)-Epinephrine-(+)-Bitartrate)]	-25.3	-10.5	-3.19
Fc1ccc(C(c2ccc(F)cc2)N2CCN(C/C=C/c3ccccc3)CC2)cc1 [flunarizine]	-47	1.76	-0.165
